# According to PubChem BioAssay:
# System: Human papillomavirus type 1a protein E7 (residues 44-93)
# Test: small molecules binding HPV E7 44-93 – biochemical, small-molecule microarray, residues 44-93, 635 nm fluorescence, primary screen (AID 1108);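 note: E7 fragment applied at 1 µg/mL in TBST for 1 h at 4 C; score combines spot fluorescence with its signal to noise ratio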
# Conditions: fluorescence 635 nm, higher = more signal
row,SMILES,composite z-score
1,CCOC(=O)C[C@H]1[C@H](OC(=O)c2ccc(C(=O)c3ccccc3)cc2)[C@@H](NC(=O)c2ccccc2)c2cc(OCCCO)ccc2N1C(=O)c1ccc2ccccc2n1,1.31
2,O=C(c1ccccc1)N1C(=O)[C@@]2(Cc3ccccc31)N=C(c1ccc(OCCCO)cc1)O[C@H]2c1ccccc1,1.03
3,Cc1ccc(N2C(=O)c3ccccc3[C@@H](C(=O)NC3CC3)[C@@H]2c2ccc(CO)cc2)nc1,-1.51
4,[N-]=[N+]=Nc1ccccc1[C@@H]1OC(c2ccc(OCCCO)cc2)=N[C@]1(CCS(=O)(=O)c1ccccc1)C(N)=O,1.38
5,COC(=O)C(CC#Cc1ccc2c(c1)[C@]1(C(=O)N2)[C@H](C(=O)Nc2nc3ccccc3s2)[C@H]2C(=O)O[C@H](c3ccccc3)[C@H](c3ccccc3)N2[C@@H]1c1ccccc1OCCO)C(=O)OC,1.17
6,CCOC(=O)C[C@H]1[C@H](OC(=O)c2ccc(C(=O)c3ccccc3)cc2)[C@@H](NC(=O)CC(C)C)c2cc(OCCCO)ccc2N1C(=O)c1ccc2ccccc2n1,1.15
7,C=CC[C@]1(C(=O)NCc2ccccc2)N=C(c2ccc(OCCCO)cc2)O[C@H]1c1ccccc1N=[N+]=[N-],1.44
8,OCCCC1=CC(c2cccs2)N(Cc2cc3c(cc2Br)OCO3)CC1 (stereo not given),0.172
9,COc1ccc(C#Cc2ccc3c(c2)[C@]2(C(=O)N3)[C@H](C(=O)Nc3nc4ccccc4s3)[C@H]3C(=O)O[C@H](c4ccccc4)[C@H](c4ccccc4)N3[C@@H]2c2ccc(O)cc2)cc1,1.42
10,NC(=O)[C@@H]1[C@H]2C(=O)O[C@H](c3ccccc3)[C@H](c3ccccc3)N2[C@H](c2ccc(O)cc2)[C@@]12C(=O)Nc1ccccc12,0.812
11,CCCCC(CC)C(O)C1C=CC2C(=O)N(Cc3ccccc3)C(=O)C2N1n1cnnc1 (stereo not given),0.281
12,O=C1O[C@H](c2ccccc2)[C@H](c2ccccc2)N2[C@H]1[C@@H](C(=O)N1CCCCCCC1)[C@]1(C(=O)Nc3ccc(C#CCCO)cc31)[C@H]2c1ccccc1OCCO,1.62
13,C=CCNC(=O)[C@H]1[C@@H]2C(=O)O[C@@H](c3ccccc3)[C@@H](c3ccccc3)N2[C@@H](c2ccccc2OCCO)[C@]12C(=O)Nc1ccc(C#CCCO)cc12,1.39
14,COc1ccc(C#Cc2ccc3c(c2)[C@]2(C(=O)N3)[C@H](c3ccccc3OCCO)N3[C@H](c4ccccc4)[C@H](c4ccccc4)OC(=O)[C@H]3[C@@H]2C(=O)Nc2nc3ccccc3s2)cc1,1.35
15,CN1C(=O)C2C=CC(C(O)C3CC=CCC3)N(N(c3ccccc3)c3ccccc3)C2C1=O (stereo not given),-1.02
16,O=C1O[C@@H](c2ccccc2)[C@@H](c2ccccc2)N2[C@@H](c3ccccc3OCCO)[C@]3(C(=O)Nc4ccccc43)[C@@H](C(=O)Nc3nc4ccccc4s3)[C@H]12,1.45
17,O=C1NC(=O)C2C1C=CC(C(O)c1cc(C(F)(F)F)cc(C(F)(F)F)c1)N2Nc1ccccn1 (stereo not given),-0.2
18,O=C(N1CCCCC1)[C@]1(Cc2ccccc2)N=C(c2ccc(OCCCO)cc2)O[C@@H]1c1ccccc1,1.42
19,CC(C)c1ccc(NN2C(C(O)c3ccc(B(O)O)cc3)C=CC3C(=O)N(c4ccccc4)C(=O)C32)cc1 (stereo not given),1.25
20,NC(=O)NCC#Cc1ccc2c(c1)[C@]1(C(=O)N2)[C@H](c2ccc(O)cc2)N2[C@H](c3ccccc3)[C@H](c3ccccc3)OC(=O)[C@H]2[C@@H]1C(=O)O,-0.0303
21,Cc1ccccc1C(O)C1C=CC2C(=O)N(c3ccccc3)C(=O)C2N1Nc1ccc(C(C)C)cc1 (stereo not given),0.944
22,COc1ccc(CCNC(=O)[C@@H]2c3ccccc3C(=O)N(Cc3ccccc3Cl)[C@H]2c2ccc(CO)cc2)cc1,1.07
23,O=C(NC1CC1)[C@@H]1c2ccccc2C(=O)N(Cc2ccccc2Cl)[C@H]1c1ccc(CO)cc1,0.791
24,Cc1nc2cc(Br)ccc2c(=O)o1,0.686
25,CCN(CC)c1ccc(N2CC=CC34O[C@@H]5C=CCCOC(=O)C5[C@H]3C(=O)N(CCCCCCO)[C@@H]4C2=O)cc1 (stereo not given in full),-0.873
